Among the data in article PMC8384837, “Expanding the binding specificity for RNA recognition by a PUF domain” are binding signal values, retold here.

Experiment in all cases: yeast three-hybrid, YBZ-1, SC-Leu-His + 0.5 mM 3-AT, 4 days
Details in all cases: tags: N-Gal4 AD-HA kept; label: inside an RPR1-promoter hybrid RNA with tandem MS2 sites; ssRNA

One assay concerns the target PUM1 PUF domain R1-NWV (Homo sapiens, UniProt Q14671 828-1176, S863N;R864W;Q867V). The method in brief: (§1)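 A centromeric plasmid in strain YBZ-1 co-expressed Pumilio-1 PUF domain libraries, randomized at the three base-contacting residues of each repeat, with matching RNA elements; the strain carries a LexA–MS2 coat fusion and a HIS3 reporter. After four days on SC-Leu (input) or SC-Leu-His + 0.5 mM 3-AT (selection), the repeat regions were PCR-amplified and Illumina-sequenced. The interaction score is the log change in variant frequency from input to selection, using log2 and a pseudocount of 1 where absent.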

In a further assay the target is PUM1 PUF domain R1-YYR (Homo sapiens, UniProt Q14671 828-1176, S863Y;R864Y;Q867R). The method in brief:
as §1

Another assay deals with PUM1 PUF domain R4-EWD (Homo sapiens, UniProt Q14671 828-1176, N971E;H972W;Q975D). The gist of the method: as §1
For the next assay, the target named is PUM1 PUF domain R5-RFR (Homo sapiens, UniProt Q14671 828-1176, C1007R;R1008F;Q1011R). The method in brief: as §1
The target in another assay is PUM1 PUF domain R5-QNR (Homo sapiens, UniProt Q14671 828-1176, C1007Q;R1008N;Q1011R). The gist of the method: as §1
Another assay concerns the target T1, PUM1 PUF domain R6-HFS (Homo sapiens, UniProt Q14671 828-1176, N1043H;Y1044F;Q1047S).
T1 sequence: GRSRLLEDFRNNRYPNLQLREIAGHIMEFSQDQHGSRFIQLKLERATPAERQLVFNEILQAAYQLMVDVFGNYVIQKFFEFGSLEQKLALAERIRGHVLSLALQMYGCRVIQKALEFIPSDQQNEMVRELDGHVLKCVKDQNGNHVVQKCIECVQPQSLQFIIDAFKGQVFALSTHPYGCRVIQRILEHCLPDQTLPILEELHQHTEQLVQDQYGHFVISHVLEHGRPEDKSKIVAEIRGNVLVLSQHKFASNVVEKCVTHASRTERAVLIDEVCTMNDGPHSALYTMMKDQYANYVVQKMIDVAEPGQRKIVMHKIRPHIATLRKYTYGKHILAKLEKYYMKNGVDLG
The method in brief: as §1

Another assay concerns the target PUM1 PUF domain R8-RFM (Homo sapiens, UniProt Q14671 828-1176, N1122R;Y1123F;Q1126M). The method in brief: as §1
The target of a further assay is PUM1 PUF domain R8-LYR (Homo sapiens, UniProt Q14671 828-1176, N1122L;Q1126R). The method in brief: as §1
A further assay has as its target PUM1 PUF domain R3-GRH (Homo sapiens, UniProt Q14671 828-1176, C935G;Q939H). The method in brief: as §1
The next assay deals with PUM1 PUF domain R2-IVF (Homo sapiens, UniProt Q14671 828-1176, N899I;Y900V;Q903F). The gist of the method:
as §1

PUM1 PUF domain R5-RFR, sequence (Q14671 828-1176 C1007R/R1008F/Q1011R): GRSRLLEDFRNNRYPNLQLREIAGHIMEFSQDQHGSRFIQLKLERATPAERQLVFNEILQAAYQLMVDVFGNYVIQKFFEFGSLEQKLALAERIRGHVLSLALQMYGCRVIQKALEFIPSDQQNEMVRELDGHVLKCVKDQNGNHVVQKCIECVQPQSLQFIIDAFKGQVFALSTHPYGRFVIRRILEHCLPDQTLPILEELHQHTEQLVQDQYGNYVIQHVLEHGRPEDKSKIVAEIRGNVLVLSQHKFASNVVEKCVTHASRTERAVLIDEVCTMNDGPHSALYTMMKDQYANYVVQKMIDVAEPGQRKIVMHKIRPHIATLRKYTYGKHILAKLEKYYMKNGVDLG
PUM1 PUF domain R1-YYR, sequence (Q14671 828-1176 S863Y/R864Y/Q867R): as the sequence (Q14671 828-1176 C1007R/R1008F/Q1011R) above, with S36Y, R37Y, Q40R, R180C, F181R, R184Q counted along it

In the case of “GGCUAGAACUAGUGGAUCCCCCGGCGCCCGGCGGCUCGAGCCCGGGUAAGUGUAAAUUGUCUGCAUGCCGCCGGGCGCCAUGCCUGCAGGUCGACUCUAGAAAACAUG”, the binding signal with PUM1 PUF domain R1-NWV was 4.33 log2 enrichment (interaction score); with PUM1 PUF domain R1-YYR, 7.65 log2 enrichment (interaction score).

For “GGCUAGAACUAGUGGAUCCCCCGGCGCCCGGCGGCUCGAGCCCGGGUAAGUGUAGAUAGUCUGCAUGCCGCCGGGCGCCAUGCCUGCAGGUCGACUCUAGAAAACAUG”, in the assay with PUM1 PUF domain R4-EWD, the binding signal is 4.33 log2 enrichment (interaction score).

For the sequence “GGCUAGAACUAGUGGAUCCCCCGGCGCCCGGCGGCUCGAGCCCGGGUAAGUGUAAAUCGUCUGCAUGCCGCCGGGCGCCAUGCCUGCAGGUCGACUCUAGAAAACAUG”, in the assay with PUM1 PUF domain R1-YYR, the binding signal is 2.79 log2 enrichment (interaction score).

Turning to “GGCUAGAACUAGUGGAUCCCCCGGCGCCCGGCGGCUCGAGCCCGGGUAAGUGUUAAUAGUCUGCAUGCCGCCGGGCGCCAUGCCUGCAGGUCGACUCUAGAAAACAUG”, the binding signal with PUM1 PUF domain R5-RFR is 3.92 log2 enrichment (interaction score); with PUM1 PUF domain R5-QNR, 2.93 log2 enrichment (interaction score).

For the sequence “GGCUAGAACUAGUGGAUCCCCCGGCGCCCGGCGGCUCGAGCCCGGGUAAGUGUCAAUAGUCUGCAUGCCGCCGGGCGCCAUGCCUGCAGGUCGACUCUAGAAAACAUG”, the binding signal with PUM1 PUF domain R5-RFR is 5.35 log2 enrichment (interaction score).

For “GGCUAGAACUAGUGGAUCCCCCGGCGCCCGGCGGCUCGAGCCCGGGUAAGUGUGAAUAGUCUGCAUGCCGCCGGGCGCCAUGCCUGCAGGUCGACUCUAGAAAACAUG”, in the assay with PUM1 PUF domain R5-RFR, the binding signal is 2.74 log2 enrichment (interaction score).

On to “GGCUAGAACUAGUGGAUCCCCCGGCGCCCGGCGGCUCGAGCCCGGGUAAGUGUAAAUAGUCUGCAUGCCGCCGGGCGCCAUGCCUGCAGGUCGACUCUAGAAAACAUG”, for which the binding signal with PUM1 PUF domain R5-RFR was 2.72 log2 enrichment (interaction score); in the assay with PUM1 PUF domain R1-YYR, 3.43 log2 enrichment (interaction score); with PUM1 PUF domain R6-HFS, 4.79 log2 enrichment (interaction score); with PUM1 PUF domain R8-RFM it was 4.37 log2 enrichment (interaction score); with PUM1 PUF domain R8-LYR, 4.3 log2 enrichment (interaction score); in the assay with PUM1 PUF domain R3-GRH, 4.23 log2 enrichment (interaction score).

As for “GGCUAGAACUAGUGGAUCCCCCGGCGCCCGGCGGCUCGAGCCCGGGUAAGCGUAAAUAGUCUGCAUGCCGCCGGGCGCCAUGCCUGCAGGUCGACUCUAGAAAACAUG”, the binding signal in the assay with PUM1 PUF domain R8-LYR was 5.06 log2 enrichment (interaction score).

Regarding “GGCUAGAACUAGUGGAUCCCCCGGCGCCCGGCGGCUCGAGCCCGGGUAAGUGUAAAGAGUCUGCAUGCCGCCGGGCGCCAUGCCUGCAGGUCGACUCUAGAAAACAUG”, the binding signal in the assay with PUM1 PUF domain R2-IVF is 4.01 log2 enrichment (interaction score).
